Assay results taken from PubChem BioAssay AID504832 (National Center for Advancing Translational Sciences (NCATS), 2011).
The campaign covered roughly 310,000 compounds. About 18,000 (5.8%) were called active. A call without a number means that no potency is given here. Roughly 22% stayed inconclusive and do not appear here. Calls follow the shape of the dose curve; as a rule, active = well fitted inhibition curve with a large enough effect; inconclusive = small, poorly fitted or top-dose-only effect, or another doubt; inactive = no such curve, though single readings can be large or run the other way. The sample as a whole holds a higher share of actives than the screen did.

Experiment: Primary qHTS for delayed death inhibitors of the malarial parasite plastid, 48 hour incubation
Settings: P. falciparum luciferase growth in erythrocytes; series mostly up to 28.7 µM
Outline: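 Luciferase-expressing P. falciparum in infected erythrocytes (2% hematocrit, 0.1% parasitemia final) in RPMI 1640/0.5% Albumax were exposed to compound for 48 hours at 37 C, 5% CO2; growth read as luminescence.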
Potency is read from the fitted curve at half-maximal effect.

Structure (SMILES)	Potency
COc1ccc(N2CC(C(=O)N[C@@H](C)C(=O)N3CCCCC3)CC2=O)cc1 (stereo partly specified)	inactive
CCOC(=O)c1cc2c(=O)n3ccccc3nc2n(CC(C)C)c1=NC(=O)c1c(-c2c(F)cccc2Cl)noc1C	2.33 µM (active)
CC(C)n1cnc2c(Nc3cccc(Cl)c3)nc(N(CCO)CCCO)nc21	7.38 µM (active)
O=C(c1cc2ccccc2o1)N1CCN(c2cccc(C(F)(F)F)c2)CC1	inactive
CCN1CCN(c2ccc(S(=O)(=O)N3CCCCC3)cc2NC(=O)c2cccc(NC(C)=O)c2)CC1	13.1 µM (active)
COc1cc(OC)c(NS(=O)(=O)c2cn(C)cn2)cc1Cl	inactive
COc1ccc(Cn2c(-c3ccc(Cl)cc3)c[n+]3ccccc23)cc1	0.522 µM (active)
Cc1ccc(NC(=O)CSc2nn3c(=O)c(C)nnc3s2)cc1Cl	13.1 µM (active)
CCOc1cccc(NC(=O)C2CCCN(S(=O)(=O)c3ccc(OC)cc3)C2)c1 (stereo unspecified)	4.65 µM (active)
COCc1cc(=O)n2[nH]c(C)c(-c3ccccc3)c2n1	inactive
CCCCn1c(SCC(=O)N2CCCC2=O)nc2cc(S(N)(=O)=O)ccc21	inactive
Cc1cccc(OCC(=O)NC(=S)Nc2ccccc2N2CCOCC2)c1	inactive
Cc1cnc(C)c(N2CCN(C(=O)C3CCC(=O)N(CCc4cccc(F)c4)C3)CC2)n1 (stereo unspecified)	inactive
O=S(=O)(c1ccc(F)cc1)N1CCN(Cc2ccccc2C(F)(F)F)CC1	inactive
CC(=O)Nc1ccc(CC#N)cc1	inactive
COc1ccc(C(=O)NCc2nnc(SCC(=O)Nc3cccc(OC)c3)o2)cc1	inactive
O=C(c1ccccc1)c1ccc(C(=O)N2CCN(c3ccccc3)CC2)cc1	inactive
O=C(CN1CCCCC1)NC(=O)Nc1ccccc1F	inactive
O=C(N[C@@H](Cc1ccccc1)C(=O)OCc1ccccc1)c1nc[nH]c1C(=O)N[C@@H](Cc1ccccc1)C(=O)OCc1ccccc1	inactive
Cc1csc(NC(=O)C2CCN(S(=O)(=O)c3ccccc3)CC2)n1	inactive
CCn1ccnc1CN(C)C(=O)c1cc(COc2ccc(-n3cncn3)cc2)on1	inactive
Cc1c(CCOC(=O)c2cc([N+](=O)[O-])ccc2Cl)sc[n+]1CCCCS(=O)(=O)[O-]	inactive

Structure (SMILES)	Potency
O=C(O)Cc1sc(-c2ccccc2)nc1-c1cccs1	inactive
CCC(C)(C)c1ccc(OCC(=O)N(C)C)c(C(C)(C)CC)c1	11.7 µM (active)
CCOC(=O)C1=C(O)/C(=C/c2cc(C)n(-c3ccccc3)c2C)N=C1C	0.0657 µM (active)
CC(C)Oc1ccc(C(CC(=O)N2CCOCC2)C(C)C)cc1 (stereo unspecified)	inactive
CC(C)Cn1cnc2c1c(=O)n(CC(O)c1ccccc1)c(=O)n2CC(C)C (stereo unspecified)	4.65 µM (active)
Cc1nnc(N/N=C/c2ccccn2)[nH]c1=O	2.33 µM (active)
COc1ccc(-n2ncc3c(SCC(=O)NNC(C)=O)ncnc32)cc1	inactive
CCOc1ccc(C(C)NC(=O)CN2C(=O)NC3(CCCCC3)C2=O)cc1OCC (stereo unspecified)	inactive
N#C/C(=C(/O)Cc1cccc2ccccc12)c1nc2ccccc2s1	inactive
Cc1ccc(C(=O)c2c(NC(=O)c3ccncc3)sc3c2CCCC3)cc1	6.57 µM (active)
O=C(Cc1c(O)c2ccccc2[nH]c1=O)NCc1ccccc1	inactive
CN(C(=O)CSc1nnc(-c2ccc(C(C)(C)C)cc2)n1C)C1CCS(=O)(=O)C1 (stereo unspecified)	inactive
O=C(NC1CCCC1)C1CCN(C(=O)Nc2cccc(Cl)c2)CC1	inactive
C/C(=N\NC(=O)c1cccc([N+](=O)[O-])c1)c1cccnc1	inactive
CN(Cc1ccccc1)C(=O)c1cccc(C(=O)N(C)Cc2ccccc2)c1	inactive
Cn1cnc2c1c(=O)n(Cc1ccccc1C#N)c(=O)n2C	inactive
CCC(CC)C(=O)Nc1c2c(nn1-c1ccc(C)cc1)CS(=O)(=O)C2	inactive
O=C(CN1CCOCC1)Nc1cc(Cl)ccc1Cl	inactive
COc1cc(/C=N/NC(=O)Cc2ccccc2)cc(OC)c1OC	inactive
CC(=O)N1CCN(C(=O)c2cc(-c3ccc(C)o3)nc3ccccc23)CC1	inactive
CCCC(=O)N(CCN1CCOCC1)c1nc2ccc(OCC)cc2s1	inactive
CC1=NC2(CCCc3c2no[n+]3[O-])N(O)C1(C)C (stereo unspecified)	7.38 µM (active)

Structure (SMILES)	Potency
O=C(CC1C(=O)NCCN1CC(c1ccccc1)c1ccccc1)NCC1CCOCC1 (stereo unspecified)	inactive
CC1CCCCC1NC(=O)c1cc(=O)[nH]c2ccccc12 (stereo unspecified)	inactive
COc1ccc(NC(=S)N2CCC(NC(=O)c3cccc(F)c3)CC2)cc1	inactive
CCCCCCn1c(SCC(=O)c2ccccc2)nc2c1c(=O)[nH]c(=O)n2C	inactive
CCN(CC)C(CNC(=O)CSc1nnnn1-c1cccc(F)c1)c1ccco1 (stereo unspecified)	inactive
Cc1ccccc1NC(=O)CCNS(=O)(=O)c1ccc2[nH]c(=O)oc2c1	inactive
Cc1ccc(S(=O)(=O)NCC(=O)N(CC(=O)NCC2CCCO2)c2cccc(F)c2)cc1 (stereo unspecified)	inactive
COc1ccc(-c2nn(-c3ccccc3)cc2C(=O)Nc2nc(CC(C)=O)ns2)cc1	inactive
CCOc1cc(N2CCOCC2)c(OCC)cc1NC(=O)C1=NN(c2cccc(C)c2)C(=O)CC1	inactive
O=C(NCc1ccccc1Cl)C1CCN(c2ncnc3c2nc2n3CCCCC2)CC1	inactive
Cc1ccc(NC(=O)CCN2C(=O)c3ccccc3C2=O)cc1C	inactive
O=C(c1nnc(-c2ccc(Cl)cc2)o1)C1CCCC1	inactive
COc1ccc(C(=O)Nc2ccc3nc(N4CCCCC4)cc(C)c3c2)cc1OC	3.7 µM (active)
CC(=O)c1cc(CN2CCC(n3nccc3NC(=O)c3ccccc3Cl)CC2)cs1	inactive
CC(C)(C)C(=O)Nc1ccc(-c2cn3cccnc3n2)cc1	inactive
CCN(CC)CCNCc1ccc(OCc2ccc(Cl)nc2)c(OC)c1	10.4 µM (active)
Nc1c(C(=O)OCC(=O)Nc2ccc(OC(F)F)cc2)[nH]c(=O)[nH]c1=O	inactive
CCCOc1cccc(C(=O)Nc2ccccc2C(=O)N2CCN(C)CC2)c1	inactive
COc1ccc(NC(=O)Cn2nnc(C(=O)NCCc3ccc(OC)c(OC)c3)c2N)cc1	inactive
COc1ccc(N2C(=O)c3ccccc3NC2c2ccc(OC)c(CN3CCOCC3)c2)cc1 (stereo unspecified)	inactive
O=S(=O)(c1ccccc1)c1nc(Cc2ccccc2)oc1N1CCOCC1	inactive
CCN(CC(=O)Nc1c(F)cccc1F)C(=O)c1ccc(-c2ccccc2)cc1	inactive

Structure (SMILES)	Potency
COc1ccc(CCNC(=O)CN2CCC(n3nnc4cc(F)ccc43)CC2)cc1OC	7.38 µM (active)
Cc1cc(C)cc(OCC(=O)NCc2cc(C)nc3ccccc23)c1	inactive
O=C(Cc1ccc([N+](=O)[O-])cc1)Nc1ccc(C(=O)N2CCOCC2)cc1	inactive
CCCCc1ccc(NC(=O)CN2C(=O)NC(Cc3ccccc3)C2=O)cc1 (stereo unspecified)	inactive
O=[N+]([O-])C(=c1ccc2c(c1)N1C3=C(CCCC3)CC3CCCCC31N=2)[N+](=O)[O-] (stereo unspecified)	2.94 µM (active)
O=C(CNC(=O)c1ccc(F)cc1)c1ccccc1	inactive
COc1ccc(CCNC(=O)CCC(=O)NC2CCCCC2)cc1OC	inactive
COc1ccc(OC)c(-c2csc(NC(=O)COC(=O)C3CC3)n2)c1	inactive
OCC1(CCOc2ccccc2)CCN(Cc2cn[nH]c2-c2ccccc2)CC1	inactive
COc1ccc(-c2noc(C(C)NS(=O)(=O)c3ccc(NC(C)=O)cc3)n2)cc1 (stereo unspecified)	inactive
Cc1cc(Cl)ccc1C(=O)C1CCCN(C(=O)c2nonc2C)C1 (stereo unspecified)	inactive
O=C(NCC(=O)N1CCN(c2ccccc2F)CC1)c1cccs1	inactive
Cc1ccc(C(C)C)c(OCCSc2nc3ccccc3n2CC(=O)O)c1	inactive
Cn1c(C(=O)NCCN2CCc3ccccc3C2)cc2c(=O)[nH]c3ccccc3c21	13.1 µM (active)
CCN(CC)c1ccc2cc(C(N)=O)/c(=N\NC(=O)c3ccncc3)oc2c1	inactive
Cc1n[nH]c(=O)c2c(NC(=O)CSc3ccccc3F)oc(C)c12	inactive
COc1ccc(-c2n[nH]c(C)c2-c2ccccc2OC)c(O)c1	9.28 µM (active)
CCSc1nnc(SCC(=O)NNC(=O)c2ccccc2F)s1	inactive
COc1ccc(C(=O)Nc2ccc(C3(C#N)CCCC3)cc2)cc1OC	inactive
COCCCNC(=O)Cc1ccc(-n2c(C)nc3cccnc32)cc1	inactive
COc1ccc(NCCc2ccccn2)cc1	inactive
O=C(CCS(=O)(=O)c1ccc2c(c1)NC(=O)CS2)NCc1ccccc1Cl	inactive

Structure (SMILES)	Potency
O=C(NCc1cccnc1)c1cn(-c2ccccc2)nc1-c1cccs1	inactive
Cc1ccc(S(=O)(=O)N(C)C)cc1NC(=O)c1ccc(-n2cncn2)c([N+](=O)[O-])c1	inactive
Cc1cc(OCC(=O)Nc2c(C)n(C)n(-c3ccccc3)c2=O)ccc1[N+](=O)[O-]	inactive
Cc1nn(CC(=O)NC2CCCCC2)c(=O)c2cccn12	inactive
CN(C)C(=O)N=NC(=O)N(C)C	inactive
CC1(C)CC(=O)C=C(c2ccc(Cl)c(C(F)(F)F)c2)C1	5.86 µM (active)
CCCc1cc(-c2n[nH]c(=S)n2Cc2ccccc2)cs1	inactive
O=C(c1cc(-c2ccco2)nc2ccccc12)N(Cc1nnc(-c2ccc(Cl)cc2)o1)C1CC1	4.15 µM (active)
CCOc1ccc(C(=O)CCN2CCOCC2)cc1	inactive
Cc1ccccc1N1CCN(C2CCCN(C(=O)c3cn4c(C)cccc4n3)C2)CC1 (stereo unspecified)	inactive
O=C(NC1CCC(O)CC1)c1ccccc1OCc1ccc(F)cc1 (stereo unspecified)	inactive
COc1ccc(-c2cn[nH]c2-c2ccc(OC)cc2)cc1	inactive
CCCOc1ccc(/C=N/NC(=O)C2CC2)c(OCCC)c1	11.7 µM (active)
CC(C)=CCN1CCN(Cc2cc3ccccc3[nH]2)CC1CCO (stereo unspecified)	inactive
O=C(OCc1nnc(-c2ccccc2)o1)c1cc(=O)[nH]c2ccccc12	inactive
Cc1ccc(OCC(=O)Nc2ccc(C(=O)O)cc2NC(=O)COc2ccc(C)c(C)c2)cc1C	inactive
O=C(O)c1ccccc1-c1ccccc1C(=O)NCc1cccnc1	inactive
Nc1nc(SCc2cccc(Br)c2)n[nH]1	inactive
